For part of these data: Entries with a potency or affinity are not part of this list. Activity calls are given as the source filed them.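 How the source made its calls, unless noted: active means primary screen inhibitor hit that blocks the TRPC4 channel at some tested dose, yielding a dose curve; inactive means the rest.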
How the values were obtained:
[1] = test system: TRPC4 beta (transient receptor potential cation channel C4), mouse; assay: activators of mouse TRPC4 channel, confirmation, cell-based, Fluo4 calcium, HEK293 TRPC4beta/mu-opioid, duplicates, 10 µM (AID 2426;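 active means fluorescence ratio normalized to control raised more than 50% in primary screen plus both repeat runs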;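 on activation: percent rise of integrated ratio over buffer wells lacking compound which define 0%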); conditions: Fluo4 calcium fluorescence, at 10 µM; active compounds read high
[2] = test system: transient receptor potential cation channel C4 beta (TRPC4), mouse; assay: activators of mouse TRPC4 channel, confirmation, cell-based, second round, Fluo4, HEK293 TRPC4beta/mu-opioid, 1 µM (AID 2461;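 active means primary screen active and over 50% activation in each of two duplicate runs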;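 on activation: 0% = wells without test compound as baseline of integrated fluorescence ratio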); conditions: Fluo4 calcium fluorescence, at 1 µM; active compounds read high
[3] = test system: TRPC4 (transient receptor potential cation channel C4 beta), mouse; assay: positive allosteric modulators of mouse TRPC4, confirmation, cell-based, second round, Fluo-4, HEK293 TRPC4beta/mu-opioid, 1 µM (AID 2554;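 active means primary screen hit whose fluorescence ratio, in both repeats, exceeds the weak agonist control mean by 3 SD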); conditions: DAMGO EC20, Fluo-4 calcium flux, at 1 µM; active compounds read high
[4] = test system: TRPC4 beta (transient receptor potential cation channel C4), mouse; assay: positive allosteric modulators of mouse TRPC4, confirmation, cell-based, Fluo-4, HEK293 TRPC4beta/mu-opioid (AID 2555;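 active means primary screen hit whose calcium fluorescence ratio, in both repeats, exceeds the weak agonist control mean by 3 SD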); conditions: DAMGO EC20, Fluo-4 calcium flux, at 10 µM; active compounds read high
[5] = target: Short transient receptor potential channel 4 (Mus musculus) (UniProt Q9QUQ5); assay: inhibitors of mouse TRPC4 channel, confirmation, cell-based, Fluo4, HEK293 TRPC4beta/mu-opioid (AID 2636;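 active means calcium signal cut by more than 3 SD below the full-agonist control yet still positive, in both repeats and the earlier primary screen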); conditions: DAMGO, Fluo4 calcium flux, at 10 µM; active compounds read high
Short transient receptor potential channel 4 (Mus musculus), sequence (Q9QUQ5 whole entry, looked up): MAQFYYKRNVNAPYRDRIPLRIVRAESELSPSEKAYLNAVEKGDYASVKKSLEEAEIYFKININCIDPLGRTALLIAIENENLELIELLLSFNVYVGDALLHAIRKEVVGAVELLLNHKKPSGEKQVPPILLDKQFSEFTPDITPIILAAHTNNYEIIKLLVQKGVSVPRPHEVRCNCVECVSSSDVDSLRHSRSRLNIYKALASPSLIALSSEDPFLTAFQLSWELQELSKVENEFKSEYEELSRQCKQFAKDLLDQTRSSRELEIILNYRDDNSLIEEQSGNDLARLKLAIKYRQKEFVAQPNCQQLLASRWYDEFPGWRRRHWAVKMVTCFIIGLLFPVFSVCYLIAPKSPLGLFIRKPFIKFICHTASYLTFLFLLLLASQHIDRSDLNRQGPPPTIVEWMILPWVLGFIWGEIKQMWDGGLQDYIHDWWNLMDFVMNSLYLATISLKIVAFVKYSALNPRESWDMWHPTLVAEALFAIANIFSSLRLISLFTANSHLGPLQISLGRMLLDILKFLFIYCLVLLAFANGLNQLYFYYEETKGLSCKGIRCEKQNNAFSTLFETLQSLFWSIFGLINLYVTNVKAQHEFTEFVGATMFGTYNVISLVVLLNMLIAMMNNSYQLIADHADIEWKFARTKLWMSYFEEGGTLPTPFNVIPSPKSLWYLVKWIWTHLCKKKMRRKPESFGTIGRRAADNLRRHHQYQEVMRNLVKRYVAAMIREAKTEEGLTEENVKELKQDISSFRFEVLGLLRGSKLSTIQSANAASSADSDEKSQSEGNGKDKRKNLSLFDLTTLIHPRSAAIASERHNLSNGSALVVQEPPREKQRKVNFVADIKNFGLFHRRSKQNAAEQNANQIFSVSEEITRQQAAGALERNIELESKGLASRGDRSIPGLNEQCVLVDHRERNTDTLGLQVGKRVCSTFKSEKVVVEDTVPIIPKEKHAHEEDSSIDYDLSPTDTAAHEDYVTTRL

[6] = target: Short transient receptor potential channel 4 (Mus musculus) (UniProt Q9QUQ5); assay: inhibitors of mouse TRPC4 channel, confirmation, cell-based, second round, Fluo4, HEK293 TRPC4beta/mu-opioid, 1 µM (AID 2637;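 active means calcium signal ratio cut to more than 3 SD under the fully stimulated control mean yet still positive, in both repeats and the primary screen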); conditions: Fluo4 calcium flux, DAMGO, at 1 µM; active compounds read high
[7] = target: Short transient receptor potential channel 4 (Mus musculus) (UniProt Q9QUQ5); assay: TRPC4 positive allosteric modulators, dose response, cell-based, HEK293 TRPC4/mu-opioid, Fluo-4 calcium, EC20 DAMGO (AID 434941;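 active means earlier screen potentiator hit that boosts the TRPC4 ion channel at some dose, with a dose response; inactive means no potentiation, no dose response, or not a prior hit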;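 further: calcium entry triggered by an EC20 dose of DAMGO at the co-expressed mu-opioid receptor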)
[8] = target: Short transient receptor potential channel 4 (Mus musculus) (UniProt Q9QUQ5); assay: mouse TRPC4 channel inhibitors, dose response, cell-based, HEK293 TRPC4/mu-opioid, Fluo-4 calcium (AID 434942)
[9] = target: Short transient receptor potential channel 6 (Mus musculus) (UniProt Q61143); assay: inhibition of mouse TRPC6 channel, confirmation, selectivity assay for TRPC4 inhibitor project, cell-based, HEK293, membrane potential dye, duplicate (AID 434948;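 active means active in primary screen and both duplicates, each dropping signal beyond three positive-control SD with fluorescence still positive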); conditions: HEK293 TRPC6, membrane potential dye fluorescence, at 10 µM, stimulated with maximal-effect acetylcholine; active compounds read high
Short transient receptor potential channel 6 (Mus musculus), sequence (Q61143 whole entry, looked up): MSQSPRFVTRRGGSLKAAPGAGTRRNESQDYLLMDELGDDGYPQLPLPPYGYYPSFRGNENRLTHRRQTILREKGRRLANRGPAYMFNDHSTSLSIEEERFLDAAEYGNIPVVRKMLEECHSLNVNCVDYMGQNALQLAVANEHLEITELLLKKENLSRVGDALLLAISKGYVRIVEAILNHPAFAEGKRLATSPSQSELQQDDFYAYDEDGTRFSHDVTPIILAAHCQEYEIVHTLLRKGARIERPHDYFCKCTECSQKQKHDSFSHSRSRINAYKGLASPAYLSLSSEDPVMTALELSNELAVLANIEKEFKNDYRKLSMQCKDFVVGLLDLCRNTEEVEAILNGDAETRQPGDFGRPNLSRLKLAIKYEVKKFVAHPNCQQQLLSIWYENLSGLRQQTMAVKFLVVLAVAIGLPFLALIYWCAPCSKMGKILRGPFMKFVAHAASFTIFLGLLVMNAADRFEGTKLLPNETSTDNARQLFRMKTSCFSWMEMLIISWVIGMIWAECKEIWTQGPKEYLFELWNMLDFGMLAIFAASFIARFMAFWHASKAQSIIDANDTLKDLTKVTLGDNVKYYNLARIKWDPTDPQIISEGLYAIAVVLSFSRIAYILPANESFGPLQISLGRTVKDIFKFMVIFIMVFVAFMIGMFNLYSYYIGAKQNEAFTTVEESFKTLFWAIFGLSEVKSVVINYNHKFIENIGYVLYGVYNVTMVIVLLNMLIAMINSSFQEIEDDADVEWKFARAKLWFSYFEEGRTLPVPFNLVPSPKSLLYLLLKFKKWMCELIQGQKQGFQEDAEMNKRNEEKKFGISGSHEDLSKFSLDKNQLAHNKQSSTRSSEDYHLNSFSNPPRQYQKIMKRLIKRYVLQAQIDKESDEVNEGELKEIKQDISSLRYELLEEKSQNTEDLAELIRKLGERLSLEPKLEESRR

[10] = target: Short transient receptor potential channel 6 (Mus musculus) (UniProt Q61143); assay: activation of mouse TRPC6 channel, confirmation, selectivity assay for TRPC4 activator project, cell-based, HEK293, membrane potential dye, duplicate (AID 434950;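 active means membrane potential signal rise above negative control mean plus 3 SD in both duplicates, also active in the earlier TRPC4 screen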;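 on activation: 0% = buffer only wells and 100% = acetylcholine maximal-effect wells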); conditions: HEK293 TRPC6, membrane potential fluorescence, at 10 µM; active compounds read high
[11] = target: Short transient receptor potential channel 6 (Mus musculus) (UniProt Q61143); assay: TRPC6 potentiation by TRPC4 potentiator hits, confirmation, selectivity assay for TRPC4 potentiator project, HEK293 cells, membrane potential dye, duplicate (AID 434952;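 active means compound raising the membrane signal above positive-control mean plus 3 SD in both repeats, and a primary screen hit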); conditions: HEK293 TRPC6, membrane potential dye fluorescence, at 10 µM, maximal acetylcholine added after compound; active compounds read high
[12] = target: Short transient receptor potential channel 4 (Mus musculus) (UniProt Q9QUQ5); assay: calcium flux activators in TRPC4/5HT1a cells, counter-screen for TRPC4 activator project, cell-based, second counter screen, HEK293 TRPC4/5HT1a, Fluo-4 (AID 434977;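 active means calcium signal rise above buffer-control mean plus 5 SD in both duplicates, and also a hit in the primary screen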;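 on activation: plate controls were assay buffer for no effect and maximal serotonin response for full effect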); conditions: Fluo-4 calcium flux, at 10 µM; active compounds read high
[13] = calcium flux inhibitors in TRPC4/5HT1a cells, confirmation, counter-screen for TRPC4 inhibitor project, cell-based, second counter screen, HEK293 TRPC4/5HT1a, Fluo-4 (AID 434978;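 active means primary screen active whose calcium signal fell more than 3 SD beyond the full-serotonin control mean in both duplicate plates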;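 further: serotonin given first at submaximal then at maximal dose after compound preincubation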); conditions: Fluo-4 calcium flux, at 10 µM, serotonin added to trigger calcium flux; active compounds read high
[14] = test system: TRPC4 (mouse), co-expressed with 5HT1a in HEK293; assay: calcium flux potentiators in TRPC4/5HT1a cells, confirmation, counter-screen for TRPC4 potentiator project, cell-based, second counter screen, HEK293 TRPC4/5HT1a, Fluo-4 (AID 434979;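 active means signal rise over 3 SD above mean of control wells given weak agonist, in both repeats and first screen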); conditions: Fluo-4 calcium flux, at 10 µM, serotonin added at its EC20 dose; active compounds read high
[15] = calcium flux activation in mu-opioid HEK293 cells, confirmation, counter-screen for TRPC4 activator project, cell-based, HEK293 mu-opioid receptor line (AID 449723;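 active means hit in primary screen, with calcium signal over 5 SD above buffer well mean in both duplicates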;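 further: counter screen cells carry the mu-opioid receptor alone and lack TRPC4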); conditions: Fluo-4 calcium fluorescence, at 10 µM; active compounds read high
[16] = calcium flux enhancement in mu-opioid HEK293 cells, confirmation, counter-screen for TRPC4 allosteric potentiator project, cell-based, HEK293 mu-opioid receptor line (AID 449724;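 active means calcium signal rise more than 3 SD above the low-dose agonist control mean, in both duplicate plates and the primary screen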); conditions: Fluo-4 calcium flux, at 10 µM, compound added before EC20 DAMGO stimulus; active compounds read high
[17] = target: Short transient receptor potential channel 4 (Mus musculus) (UniProt Q9QUQ5); assay: mouse TRPC4 channel activators, dose response, cell-based, HEK293 TRPC4/mu-opioid, Fluo-4 calcium (AID 434937;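 active means primary screen activator hit with a dose response curve and TRPC4 channel activation at any tested dose; inactive means no activation, no dose response, or not a primary hit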)

Cc1cc(OCCn2ccnc2)cc(C)c1Cl
inactive: outcome [2] | outcome [3] | outcome [4] | outcome [5] | outcome [6] | outcome [7] | outcome [8] | outcome [9] | outcome [11] | outcome [13] | outcome [14] | outcome [15] | outcome [16]
active: activation [1] 146% | activation [10] 42% | activation [12] 34.8%

COc1ccc(C(=O)C2CCCN(C3Cc4ccccc4C3)C2)cc1OC (stereo not given)
active: activation [1] 128% | activation [10] 81.5% | activation [12] 110%
inactive: outcome [2] | outcome [3] | outcome [4] | outcome [5] | outcome [6] | outcome [7] | outcome [8] | outcome [9] | outcome [11] | outcome [13] | outcome [14] | outcome [15] | outcome [16]

O=C(O)CCNc1nc(-c2ccccc2)c2cc(Br)ccc2n1
active: potentiation [3] 11% | potentiation [14] 24.1%
inactive: outcome [1] | outcome [2] | outcome [4] | outcome [5] | outcome [6] | outcome [17] | outcome [8] | outcome [9] | outcome [10] | outcome [11] | outcome [12] | outcome [13] | outcome [15] | outcome [16]

Cc1ccc(C(C)C)cc1OCCCCN1CCCC1
active: potentiation [3] 15% | potentiation [4] 12% | potentiation [14] 6.54%
inactive: outcome [1] | outcome [2] | outcome [5] | outcome [6] | outcome [17] | outcome [8] | outcome [9] | outcome [10] | outcome [11] | outcome [12] | outcome [13] | outcome [15] | outcome [16]

Cc1cc(OCC(=O)N(C(C)C)C(C)C)cc(C)c1Br
active: potentiation [4] 22% | potentiation [14] 31.9%
inactive: outcome [1] | outcome [2] | outcome [3] | outcome [5] | outcome [6] | outcome [17] | outcome [8] | outcome [9] | outcome [10] | outcome [11] | outcome [12] | outcome [13] | outcome [15] | outcome [16]

CCC1CCCCN1S(=O)(=O)c1ccc(C(=O)N(CCCN(C)C)c2nc3cc4c(cc3s2)OCO4)cc1 (stereo not given)
active: activation [1] 191% | activation [12] 23.1%
inactive: outcome [2] | outcome [3] | outcome [4] | outcome [5] | outcome [6] | outcome [7] | outcome [8] | outcome [9] | outcome [10] | outcome [11] | outcome [13] | outcome [14] | outcome [15] | outcome [16]

CNc1nc(N2CCc3ccccc32)ncc1F
inactive: outcome [1] | outcome [2] | outcome [5] | outcome [6] | outcome [17] | outcome [8] | outcome [9] | outcome [10] | outcome [11] | outcome [12] | outcome [13] | outcome [15] | outcome [16]
active: potentiation [3] 27% | potentiation [4] 75% | potentiation [14] 103%

COc1ccc(Cl)cc1C(=O)NCCN(C)C
inactive: outcome [1] | outcome [2] | outcome [3] | outcome [4] | outcome [5] | outcome [6] | outcome [17] | outcome [8] | outcome [9] | outcome [10] | outcome [11] | outcome [12] | outcome [13] | outcome [15] | outcome [16]
active: potentiation [14] 13.6%

Cc1ccc(/C=N/NC(=O)NC2CCCCC2)o1
inactive: outcome [1] | outcome [2] | outcome [5] | outcome [6] | outcome [17] | outcome [8] | outcome [9] | outcome [10] | outcome [11] | outcome [12] | outcome [13] | outcome [15] | outcome [16]
active: potentiation [3] 10% | potentiation [4] 54% | potentiation [14] 69.9%

Cc1cc2oc(C(=O)N(Cc3ccccc3)C3CCS(=O)(=O)C3)cc(=O)c2cc1Cl (stereo not given)
inactive: outcome [1] | outcome [2] | outcome [3] | outcome [5] | outcome [6] | outcome [17] | outcome [8] | outcome [9] | outcome [10] | outcome [11] | outcome [12] | outcome [13] | outcome [15] | outcome [16]
active: potentiation [4] 47% | potentiation [14] 68.1%

CCSC1=N/C(=C\c2ccc(OC)cc2)C(=O)N1
inactive: outcome [1] | outcome [2] | outcome [3] | outcome [4] | outcome [5] | outcome [6] | outcome [17] | outcome [8] | outcome [9] | outcome [10] | outcome [11] | outcome [12] | outcome [13] | outcome [14] | outcome [15] | outcome [16]

Cc1ccc(C)c(-n2cc(CNCCCn3cccn3)c(-c3ccccc3)n2)c1
active: activation [1] 288% | activation [2] 129% | activation [10] 48.5% | activation [12] 29.9%
inactive: outcome [3] | outcome [4] | outcome [5] | outcome [6] | outcome [7] | outcome [8] | outcome [9] | outcome [11] | outcome [13] | outcome [14] | outcome [15] | outcome [16]

Cc1cccc(Cc2c(C)nc3c(C(=O)NCc4ccco4)cnn3c2C)c1
inactive: outcome [1] | outcome [2] | outcome [3] | outcome [4] | outcome [5] | outcome [6] | outcome [17] | outcome [8] | outcome [9] | outcome [10] | outcome [11] | outcome [12] | outcome [13] | outcome [15] | outcome [16]
active: potentiation [14] 58.9%

Cc1cc2nc3s/c(=C/c4ccc(-c5ccccc5C(=O)O)o4)c(=O)n3c2cc1C
active: activation [1] 177% | activation [10] 675% | activation [12] 112% | activation [15] 136%
inactive: outcome [2] | outcome [3] | outcome [4] | outcome [5] | outcome [6] | outcome [7] | outcome [8] | outcome [9] | outcome [11] | outcome [13] | outcome [14] | outcome [16]

CCCCN(CC)CCNC(=O)c1cc2c(=O)n(C)c3ccccc3c2s1
inactive: outcome [1] | outcome [2] | outcome [5] | outcome [6] | outcome [17] | outcome [8] | outcome [9] | outcome [10] | outcome [11] | outcome [12] | outcome [13] | outcome [15] | outcome [16]
active: potentiation [3] 31% | potentiation [4] 9% | potentiation [14] 8.16%
